Measurements as given in ChEMBL document CHEMBL1961873, “Compounds: GSK PKIS; Assays: Nanosyn kinase panel” (2012).
Several values for one entry are separate records, joined by “and”; a condition that tells them apart may be missing. Identical values can stand only once.

Assays:
[1] = molecular target: T1, Muscle, skeletal receptor tyrosine-protein kinase (Homo sapiens) (UniProt O15146); conditions: at 1 µM;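 also: reported value is the mean percent inhibition of MuSK kinase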
T1 sequence (whole entry): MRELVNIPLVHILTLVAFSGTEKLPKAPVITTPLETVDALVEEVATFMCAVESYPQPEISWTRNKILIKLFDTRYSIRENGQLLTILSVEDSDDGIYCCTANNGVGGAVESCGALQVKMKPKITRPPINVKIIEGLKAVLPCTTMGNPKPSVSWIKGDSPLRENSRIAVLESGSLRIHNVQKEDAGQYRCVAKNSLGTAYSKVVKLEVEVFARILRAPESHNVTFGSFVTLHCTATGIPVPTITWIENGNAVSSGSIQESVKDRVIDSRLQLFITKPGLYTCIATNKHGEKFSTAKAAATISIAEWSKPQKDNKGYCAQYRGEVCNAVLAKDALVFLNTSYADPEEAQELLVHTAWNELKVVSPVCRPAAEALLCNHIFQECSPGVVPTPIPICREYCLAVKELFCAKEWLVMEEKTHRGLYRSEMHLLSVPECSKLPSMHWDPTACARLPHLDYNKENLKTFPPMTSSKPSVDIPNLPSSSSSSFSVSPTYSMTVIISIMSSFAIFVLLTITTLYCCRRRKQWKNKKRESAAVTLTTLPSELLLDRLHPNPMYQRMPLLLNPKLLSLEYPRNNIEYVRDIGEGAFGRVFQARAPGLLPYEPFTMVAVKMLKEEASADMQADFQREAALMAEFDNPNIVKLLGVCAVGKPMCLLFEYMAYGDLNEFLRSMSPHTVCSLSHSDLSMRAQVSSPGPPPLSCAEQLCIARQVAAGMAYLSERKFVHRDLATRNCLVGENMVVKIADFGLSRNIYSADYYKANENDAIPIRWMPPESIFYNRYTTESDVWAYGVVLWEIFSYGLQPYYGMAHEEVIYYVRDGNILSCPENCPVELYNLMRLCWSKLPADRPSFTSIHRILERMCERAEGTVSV

[2] = molecular target: Platelet-derived growth factor receptor alpha (Homo sapiens) (UniProt P16234); conditions: at 0.1 µM
Chain of Platelet-derived growth factor receptor alpha (Homo sapiens) (P16234 whole entry): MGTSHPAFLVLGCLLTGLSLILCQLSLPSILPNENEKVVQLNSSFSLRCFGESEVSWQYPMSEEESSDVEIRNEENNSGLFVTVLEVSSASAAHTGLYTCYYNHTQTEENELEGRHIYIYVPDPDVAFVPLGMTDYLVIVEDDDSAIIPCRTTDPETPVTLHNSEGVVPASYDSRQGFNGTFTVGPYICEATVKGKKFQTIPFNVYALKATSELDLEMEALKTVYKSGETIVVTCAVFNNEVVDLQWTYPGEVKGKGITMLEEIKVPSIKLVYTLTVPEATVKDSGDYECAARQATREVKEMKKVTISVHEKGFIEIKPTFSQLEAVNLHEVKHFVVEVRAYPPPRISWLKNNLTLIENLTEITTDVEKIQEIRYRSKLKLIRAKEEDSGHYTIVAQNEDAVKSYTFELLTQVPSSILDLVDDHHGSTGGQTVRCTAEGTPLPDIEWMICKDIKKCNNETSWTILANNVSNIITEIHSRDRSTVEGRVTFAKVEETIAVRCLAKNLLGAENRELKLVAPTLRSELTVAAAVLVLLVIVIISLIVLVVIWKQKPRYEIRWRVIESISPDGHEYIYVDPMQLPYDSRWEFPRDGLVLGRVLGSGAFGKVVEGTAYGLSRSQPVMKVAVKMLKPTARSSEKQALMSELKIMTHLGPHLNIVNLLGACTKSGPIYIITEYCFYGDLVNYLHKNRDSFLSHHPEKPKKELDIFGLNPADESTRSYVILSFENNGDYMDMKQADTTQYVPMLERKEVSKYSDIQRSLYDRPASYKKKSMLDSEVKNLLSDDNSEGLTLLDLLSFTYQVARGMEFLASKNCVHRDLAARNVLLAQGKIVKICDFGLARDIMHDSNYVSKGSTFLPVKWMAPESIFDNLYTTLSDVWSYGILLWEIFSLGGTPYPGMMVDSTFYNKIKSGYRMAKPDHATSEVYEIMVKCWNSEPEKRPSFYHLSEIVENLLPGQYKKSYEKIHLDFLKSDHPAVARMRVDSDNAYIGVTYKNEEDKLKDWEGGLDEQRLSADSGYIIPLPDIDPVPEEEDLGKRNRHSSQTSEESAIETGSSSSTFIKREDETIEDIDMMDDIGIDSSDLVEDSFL

[3] = molecular target: Platelet-derived growth factor receptor alpha (Homo sapiens) (UniProt P16234); conditions: at 1 µM
[4] = test system: Platelet-derived growth factor receptor alpha (Homo sapiens), P16234 [D842V]; conditions: at 0.1 µM
Chain of Platelet-derived growth factor receptor alpha (Homo sapiens), P16234 [D842V] (P16234 whole entry D842V): as the sequence (P16234 whole entry) above, with D842V counted along it

[5] = test system: Platelet-derived growth factor receptor alpha (Homo sapiens), P16234 [D842V]; conditions: at 1 µM
[6] = test system: Platelet-derived growth factor receptor alpha (Homo sapiens), P16234 [T674I]; conditions: at 0.1 µM
Chain of Platelet-derived growth factor receptor alpha (Homo sapiens), P16234 [T674I] (P16234 whole entry T674I): as the sequence (P16234 whole entry) above, with T674I counted along it

[7] = test system: Platelet-derived growth factor receptor alpha (Homo sapiens), P16234 [T674I]; conditions: at 1 µM
[8] = test system: Platelet-derived growth factor receptor alpha (Homo sapiens), P16234 [V561D]; conditions: at 0.1 µM
Chain of Platelet-derived growth factor receptor alpha (Homo sapiens), P16234 [V561D] (P16234 whole entry V561D): as the sequence (P16234 whole entry) above, with V561D counted along it

[9] = test system: Platelet-derived growth factor receptor alpha (Homo sapiens), P16234 [V561D]; conditions: at 1 µM
[10] = molecular target: Platelet-derived growth factor receptor beta (Homo sapiens) (UniProt P09619); conditions: at 0.1 µM;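 also: reported value is the mean percent inhibition of the kinase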
Chain of Platelet-derived growth factor receptor beta (Homo sapiens) (P09619 whole entry): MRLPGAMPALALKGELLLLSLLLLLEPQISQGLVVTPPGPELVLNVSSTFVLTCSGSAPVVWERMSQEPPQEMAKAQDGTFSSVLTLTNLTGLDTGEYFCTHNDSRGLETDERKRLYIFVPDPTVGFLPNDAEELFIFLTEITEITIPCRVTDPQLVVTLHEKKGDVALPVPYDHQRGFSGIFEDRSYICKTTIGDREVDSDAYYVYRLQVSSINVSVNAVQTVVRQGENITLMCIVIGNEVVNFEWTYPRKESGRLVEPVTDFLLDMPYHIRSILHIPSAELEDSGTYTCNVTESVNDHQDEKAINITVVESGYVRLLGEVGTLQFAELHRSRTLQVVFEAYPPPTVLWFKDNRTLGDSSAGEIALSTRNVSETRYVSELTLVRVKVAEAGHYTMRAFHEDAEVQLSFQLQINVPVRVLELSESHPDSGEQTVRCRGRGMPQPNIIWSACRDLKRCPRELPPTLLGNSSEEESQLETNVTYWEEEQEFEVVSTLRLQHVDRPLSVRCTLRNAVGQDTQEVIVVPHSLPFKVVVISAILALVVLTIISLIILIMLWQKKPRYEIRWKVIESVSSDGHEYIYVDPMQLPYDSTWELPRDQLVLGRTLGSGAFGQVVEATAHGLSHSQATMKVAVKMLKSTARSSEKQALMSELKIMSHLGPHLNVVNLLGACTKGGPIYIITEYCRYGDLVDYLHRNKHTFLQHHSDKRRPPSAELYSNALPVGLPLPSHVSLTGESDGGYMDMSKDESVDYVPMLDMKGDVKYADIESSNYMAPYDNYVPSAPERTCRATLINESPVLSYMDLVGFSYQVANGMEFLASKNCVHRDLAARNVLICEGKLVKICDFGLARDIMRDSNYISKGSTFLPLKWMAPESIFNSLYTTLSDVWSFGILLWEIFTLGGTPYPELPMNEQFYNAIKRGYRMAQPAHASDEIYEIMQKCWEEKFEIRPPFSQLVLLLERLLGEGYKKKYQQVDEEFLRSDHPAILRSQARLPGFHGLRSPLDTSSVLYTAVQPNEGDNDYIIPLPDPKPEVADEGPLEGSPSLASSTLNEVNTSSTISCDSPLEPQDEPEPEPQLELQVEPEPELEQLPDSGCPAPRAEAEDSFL

Compound	inhibition [1]	inhibition [2]	inhibition [3]	inhibition [4]	inhibition [5]	inhibition [6]	inhibition [7]	inhibition [8]	inhibition [9]	inhibition [10]
CC1(C)CC(n2cnc(-c3ccc(F)cc3)c2-c2ccnc(N)n2)CC(C)(C)N1	5.42%	3.29%	5.34%	1.19%	0.18%	2.4%	4.71%	-0.6%	3.08%	5.64%
O=C(Nc1n[nH]c2nnc(-c3cccnc3)cc12)C1CC1	-0.99%	-0.04%	5.88%	2.16%	2.26%	1.36%	6.43%	1.61%	3.69%	1.07%
CS(=O)(=O)Nc1ccc(-c2ccc3c(NC(=O)C4CC4)n[nH]c3c2)cc1	7.76%	12.9%	28.5%	3.79%	10.3%	4.77%	4.09%	5.95%	26.5%	3.96%
COc1cc(Nc2ncc(-c3ccccc3)o2)cc(OC)c1	4.72%	17.5%	54.3%	4.08%	12.3%	19.5%	76.4%	38.5%	64.3%	20.5%
Cc1cc(O)cc(C)c1/C=C/c1cncc(C(=O)OC(C)(C)C)c1	3.99%	9.43%	42.6%	5.23%	14.7%	4.63%	5.73%	14.4%	51%	9.17%
COc1cccc(Nc2nccc(-c3cnn4ncccc34)n2)c1	25.3%	14.3%	49.3%	6.1%	47.1%	12.6%	80.7%	26.4%	64.1%	23.9%
CN(C)CCNC(=O)Nc1ccc(N(C)c2ccnc(Nc3ccc(CS(C)(=O)=O)cc3)n2)cc1	10.1%	19.4%	54%	9.49%	36.1%	9.77%	42.5%	39.2%	67.4%	28.4%
Fc1cccc(COc2ccc(Nc3ncncc3C#Cc3ccccc3)cc2Cl)c1	3.28%	13%	12.4%	5.22%	4.74%	8.12%	9.74%	8.16%	5.45%	6.95%
CN1CCC(C(=O)Nc2n[nH]c3nc(-c4ccc(O)cc4)c(Br)cc23)CC1	9.34% and 7.11%	5.64% and 6.91%	27.9% and 21.1%	2.54% and 0.22%	16.3% and 9.77%	5.57% and 1.83%	9.37% and 7.73%	5.98% and 2.37%	19.9% and 16.1%	7.32% and 7.22%
Cc1c2ccc(N(C)c3ccnc(Nc4cccc(S(N)(=O)=O)c4)n3)cc2nn1C	5.12%	63.5%	86.5%	13.9%	57.9%	77%	96.5%	71.5%	92.5%	53.9%
CCS(=O)(=O)c1ccc(OC)c(Nc2ncc(-c3cccc(C(C)=O)c3)o2)c1	4.06%	23.2%	68%	20.1%	72.8%	7.08%	8.46%	22.1%	68.2%	53.7%
COc1ccc(Nc2ncc(-c3ccccc3)o2)cc1OC	19.2%	25.9%	68.6%	5.83%	28.4%	42.2%	94.4%	48.8%	77%	25.5%
O=C1Nc2ccccc2/C1=C1\CCc2cc(O)ccc21	32.1%	23%	63.2%	7.24%	34.7%	45.7%	97.7%	32.4%	64.8%	11.3%
O=C(O[C@H]1CN[C@H](C#Cc2cc3ncnc(Nc4ccc5c(cnn5Cc5ccccc5)c4)c3s2)C1)N1CCOCC1	-0.19%	2.17%	8.81%	2.71%	3.09%	-0.12%	2.78%	2.22%	2.22%	2.18%
COC(=O)Nc1nc2ccc(Oc3ccc(NC(=O)Nc4cc(C(F)(F)F)ccc4F)cc3)cc2s1	85.6%	70.3%	83.5%	5.8%	22.8%	41.6%	92%	74.8%	93.7%	20.2%
CNC(=O)c1sc(-n2cnc3cc(OC)c(OC)cc32)cc1OCc1ccccc1C(F)(F)F	2.82%	17.2%	59.7%	3.81%	28%	4.17%	9.43%	7.81%	44.8%	9.81%

Compound	inhibition [1]	inhibition [2]	inhibition [3]	inhibition [4]	inhibition [5]	inhibition [6]	inhibition [7]	inhibition [8]	inhibition [9]	inhibition [10]
COc1ccc2ncn(-c3cc(O[C@H](C)c4ccccc4C(F)(F)F)c(C(N)=O)s3)c2c1	22.4%	8.31%	35.4%	4.46%	24.9%	0.36%	9.23%	5.47%	26.1%	6.65%
COc1cc(N2CCN(C(C)C)CC2)ccc1Nc1nc(Nc2cccc(F)c2C(=O)O)c2cc[nH]c2n1	10.5%	11.3%	12.8%	3.04%	3.08%	7.14%	8.84%	5.91%	5.37%	7.62%
Cc1nnc(-c2cccc(-c3ccc(C(=O)NCC4CC4)cc3)c2)o1	6.37%	13.9%	15.2%	2.78%	5.47%	6.98%	11.6%	4.66%	3.3%	5.4%
O=C(O[C@H]1CN[C@H](C#Cc2cc3ncnc(Nc4ccc5c(ccn5Cc5cc(F)ccc5F)c4)c3s2)C1)N1CCOCC1	4.92%	6.05%	12.3%	2.95%	3.49%	5.88%	6.54%	7.32%	5.97%	2.48%
OCCCNc1nccc(-c2c(-c3ccc(F)cc3)nn3cc(C(F)(F)F)ccc23)n1	6.98%	10.9%	15.3%	2.53%	5.03%	4.67%	6.04%	0.23%	6.06%	6.16%
NS(=O)(=O)c1ccc(N/N=C2\C(=O)Nc3ccc(C(=O)NCc4ccncc4)cc32)cc1	21.9%	23.6%	69.4%	18.8%	71.5%	3.72%	16.9%	15.6%	61.3%	45.6%
COc1cc(N2CCN(C(C)C)CC2)ccc1Nc1nc(Nc2cccc3ncccc23)c2cc[nH]c2n1	9.48%	2.96%	15.3%	0.2%	5.09%	2.09%	2.26%	3.08%	14.8%	1.3%
CN1CCN(Cc2ccc(-c3cc4ncnc(Nc5ccc(OCc6cccc(F)c6)c(Cl)c5)c4s3)o2)CC1	1.12% and 8.01%	6.77% and 7.26%	16.9% and 23.4%	3.07% and 3.74%	6.44% and 9.07%	4.32% and 7.13%	13.9% and 20%	5.61% and 3.37%	13.1% and 11.5%	2.48% and 3.36%
NS(=O)(=O)c1ccc(N/N=C2\C(=O)Nc3cccc(CCc4ccncc4)c32)cc1	24.2%	33.5%	60.7%	16.9%	58.5%	6.75%	34.6%	26.3%	72.3%	29.6%
COc1ccccc1-c1cc(/C=C2\C(=O)Nc3ncc(Br)cc32)cc(Br)c1O	5.9%	11.6%	16.9%	2.43%	5.41%	8.02%	8.24%	2.82%	15.2%	6.48%
CC(C)c1ccc(-c2cc(-c3c[nH]nc3-c3ccccn3)ccn2)cc1	6.85%	10%	19.8%	5.82%	34.2%	4.22%	3.25%	5.56%	20.6%	3.19%
CCS(=O)(=O)c1ccc(OC)c(Nc2ncc(-c3cccc(F)c3)o2)c1	16.3%	21.1%	70.7%	11.3%	41.5%	5.36%	17.3%	21.4%	68.7%	35.7%
Cc1ccc(-c2cc3c(NC(=O)C4CC4)ncnc3o2)cc1	7.78%	13.9%	38.1%	7.31%	29.8%	6.86%	32.7%	8.94%	31.9%	8.16%
CC1=C(C(=O)Nc2ccc3[nH]nc(C)c3c2)C(c2ccc(C(F)(F)F)cc2)CC(=O)N1 (stereo not given)	23.7%	7.08%	19.3%	2.09%	6.76%	2.02%	1.41%	-0.51%	8.12%	8.62%
c1ccc(-c2n[nH]cc2-c2ccnc(-c3ccc(OCCn4ccnc4)cc3)c2)nc1	4.35%	14.2%	64.6%	23.5%	76.1%	6.06%	6.32%	17.8%	57%	15.3%
